Test [1] deals with Mast/stem cell growth factor receptor Kit (Homo sapiens) (UniProt P10721). The note with it: at 1 µM.
Test [2] shares this target. The note with it: at 10 µM.
For test [3], the target named is Serine/threonine-protein kinase mTOR (Homo sapiens) (UniProt P42345). The note with it: at 1 µM.
Test [4] has the same target. The note with it: at 10 µM.
The target in test [5] is Proto-oncogene tyrosine-protein kinase Src (Homo sapiens) (UniProt P12931). The note with it: at 1 µM.
For test [6] the target is unchanged. The note with it: at 10 µM.
Test [7] addresses Serine/threonine-protein kinase mTOR (Homo sapiens) (UniProt P42345). The note with it: at 1 µM. The source holds these as a separate data set.
Test [8] shares this target. The note with it: at 10 µM. This is another data set of the same source.
Test [9] has as its target T1, Eukaryotic elongation factor 2 kinase (Homo sapiens) (UniProt O00418).
T1 sequence (whole entry): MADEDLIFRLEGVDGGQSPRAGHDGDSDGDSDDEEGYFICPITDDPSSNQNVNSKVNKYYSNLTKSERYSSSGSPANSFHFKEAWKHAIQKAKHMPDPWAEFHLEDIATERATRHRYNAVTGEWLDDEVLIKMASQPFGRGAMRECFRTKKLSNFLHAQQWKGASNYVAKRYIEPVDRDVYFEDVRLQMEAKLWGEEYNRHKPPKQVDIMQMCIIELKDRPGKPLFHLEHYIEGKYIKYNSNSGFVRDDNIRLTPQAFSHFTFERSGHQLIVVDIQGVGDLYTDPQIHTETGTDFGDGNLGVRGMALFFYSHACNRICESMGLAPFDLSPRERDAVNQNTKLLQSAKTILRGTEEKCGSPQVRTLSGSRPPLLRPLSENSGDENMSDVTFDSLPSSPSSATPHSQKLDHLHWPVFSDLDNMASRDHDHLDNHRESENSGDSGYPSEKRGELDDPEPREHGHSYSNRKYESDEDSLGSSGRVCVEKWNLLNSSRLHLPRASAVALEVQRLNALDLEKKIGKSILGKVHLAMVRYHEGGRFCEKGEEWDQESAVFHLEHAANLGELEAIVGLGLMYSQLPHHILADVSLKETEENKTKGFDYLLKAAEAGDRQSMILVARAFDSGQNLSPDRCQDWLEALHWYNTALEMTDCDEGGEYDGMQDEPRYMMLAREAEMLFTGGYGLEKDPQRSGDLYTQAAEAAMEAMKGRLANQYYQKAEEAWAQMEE
The note with it: at 1 µM.

Test [10] deals with T1, Eukaryotic elongation factor 2 kinase (Homo sapiens). The note with it: at 10 µM.

As usually defined, the residual activity is the signal under treatment as a percentage of the control signal.

Sequence of Mast/stem cell growth factor receptor Kit (Homo sapiens) (P10721 whole entry): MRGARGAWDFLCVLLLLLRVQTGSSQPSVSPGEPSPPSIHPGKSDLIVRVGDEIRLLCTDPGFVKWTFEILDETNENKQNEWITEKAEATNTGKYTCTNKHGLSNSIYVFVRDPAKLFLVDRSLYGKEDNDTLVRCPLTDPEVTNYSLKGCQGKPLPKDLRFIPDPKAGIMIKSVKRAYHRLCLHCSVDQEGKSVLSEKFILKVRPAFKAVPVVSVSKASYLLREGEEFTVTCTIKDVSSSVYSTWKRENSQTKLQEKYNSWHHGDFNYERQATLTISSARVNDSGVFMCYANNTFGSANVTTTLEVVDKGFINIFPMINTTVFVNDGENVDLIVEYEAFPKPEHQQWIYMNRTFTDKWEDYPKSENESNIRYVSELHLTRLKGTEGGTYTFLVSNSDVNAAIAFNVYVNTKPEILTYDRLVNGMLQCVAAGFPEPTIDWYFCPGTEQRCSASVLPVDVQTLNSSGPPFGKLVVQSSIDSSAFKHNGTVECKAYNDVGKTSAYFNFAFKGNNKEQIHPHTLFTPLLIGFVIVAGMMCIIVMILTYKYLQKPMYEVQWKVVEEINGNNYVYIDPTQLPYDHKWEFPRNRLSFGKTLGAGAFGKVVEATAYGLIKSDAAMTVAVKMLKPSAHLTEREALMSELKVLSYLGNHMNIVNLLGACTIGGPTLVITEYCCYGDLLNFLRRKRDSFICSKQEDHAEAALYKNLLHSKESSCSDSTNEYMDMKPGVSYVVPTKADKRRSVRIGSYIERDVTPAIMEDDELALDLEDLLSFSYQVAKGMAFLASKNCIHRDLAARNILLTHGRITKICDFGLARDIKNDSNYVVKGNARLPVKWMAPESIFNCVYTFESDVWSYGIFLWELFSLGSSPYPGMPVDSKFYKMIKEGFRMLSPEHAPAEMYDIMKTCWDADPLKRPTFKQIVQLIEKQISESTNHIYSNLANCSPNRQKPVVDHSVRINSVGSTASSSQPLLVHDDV

`CCOC(=O)c1c(C)[nH]c(/C=C2\C(=O)Nc3ccccc32)c1C`: the residual activity in test [1] turned out to be 38%; in test [2] it was 53%; in test [3], 98%; in [4], 99%.
Regarding `CN(C)S(=O)(=O)c1ccc2c(c1)/C(=C/c1cc3c([nH]1)CCCC3)C(=O)N2`, the residual activity was 29% in test [1], 28% in [2], 31% in [5] and 35% in test [6].
In the case of `O=C1Nc2ccc(Cl)cc2/C1=C/c1cc(Cl)c(O)c(Cl)c1`, the residual activity in test [1] came out at 21%; in test [2], 6%; in test [5], 84%; in [6], 65%; in test [3] it was 51%; in [4], 64%. Besides, the residual activity in [7] was 112%; in test [8], 75%.
For `Cn1sc(=O)n(Cc2ccccc2)c1=O`, the residual activity in test [1] was found to be 100%; in [2] it was 85%; in test [6] it was 92%.
Regarding `COc1cc2c(cc1OC)-c1n[nH]c(Nc3cccc(F)c3)c1C2`, the residual activity in test [1] stood at 0%; in test [2], 0%; in test [5], 44%; in [6] it was 7%; in test [3] it was 110%; in [4], 108%. Moreover, the residual activity in test [8] amounted to 107%.
With `COc1ccc(-c2cnc3c(-c4ccsc4)cnn3c2)cc1`, the residual activity was 100% in test [1], 85% in test [2], 77% in [5] and 90% in test [8].
For the molecule `O=C(c1cc2cc(O)ccc2[nH]1)c1cc2cc(O)ccc2[nH]1`, the residual activity stood at 33% in [1], 5% in test [2], 28% in test [5] and 3% in test [6].
For the molecule `CC(C)[C@H](CO)Nc1nc(Nc2cc(N)cc(Cl)c2)c2ncn(C(C)C)c2n1`, the residual activity in [1] stood at 99%; in test [2], 89%; in test [5], 28%; in test [6], 2%; in test [3], 98%; in test [4] it was 83%. For the same molecule, the residual activity in test [8] was found to be 72%.
As to `Cn1c2ccccc2c2c3c(c4c5ccccc5n(CCC#N)c4c21)CNC3=O`, the residual activity was 113% in test [1]; 82% in [2]; 69% in [5]; 79% in test [6]; 100% (inactive) in [9]; 116% in test [10]. Besides, the residual activity in test [3] came out at 115%; in test [4], 112%; in test [7], 72%; in test [8] it was 99%.
With `c1ccc(-c2cnc(Nc3ccc(OCCN4CCCC4)cc3)s2)cc1`, the residual activity is 1% in test [1]; 1% in test [2]; 70% in [5]; 29% in test [6]; 100% in test [3]; 106% in test [4].
`CCCC(=O)Oc1ccc2[nH]c(C(=O)c3cc4ccccc4[nH]3)cc2c1`: the residual activity came out at 107% in [1]; 89% in test [2]; 81% in test [5]; 94% in test [6]; 100% in [3]; 95% in test [4]. For the same molecule, the residual activity in [7] was 99%; in [8], 79%.
In the case of `NC(=O)Nc1sc(-c2ccc(F)cc2)cc1C(N)=O`, the residual activity in [1] was 56%; in [2], 4%; in [5], 54%; in test [6] it was 10%; in test [3], 114%; in [4], 92%.
Consider `O=C1Cc2c([nH]c3ccc([N+](=O)[O-])cc23)-c2ccccc2N1`, for which the residual activity in test [1] is 110%; in test [2], 109%; in test [5], 53%; in test [6] it was 29%; in test [3], 120%; in test [4], 114%. Besides, the residual activity in [7] turned out to be 104%; in test [8], 100%.
`Nc1ncnc2c1c(-c1ccc(Oc3ccccc3)cc1)cn2C1CCCC1`: the residual activity is 36% in test [1]; 1% in [2]; 5% in test [5]; -1% in [6]; 99% in test [3]; 104% in [4]. In addition, the residual activity in test [7] stood at 97%; in [8], 98%.
`NCCNc1ncc(C(N)=O)c(Nc2cccc(C(F)(F)F)c2)n1`: the residual activity in test [1] worked out at 112%; in test [2] it was 105%; in test [5], 70%; in test [6], 43%; in test [3], 104%; in test [7] it was 117%.
Regarding `COc1cc2nccc(Oc3ccc(NC(=S)NC(=O)c4ccccc4C)cc3)c2cc1OC`, the residual activity in test [1] is 28%; in [2], 3%; in test [5] it was 32%; in test [6], 7%.
As to `CC(C)(C)c1nc2c3ccc(F)cc3c3c(=O)[nH]ccc3c2[nH]1`, the residual activity amounted to 119% in test [1] and 101% in test [2].
For the molecule `COc1cc2ncnc(Nc3cccc(Cl)c3)c2cc1OC`, the residual activity in [1] was 103%; in test [2], 107%; in test [5], 58%; in test [6], 29%.
With `CCCCc1c(-c2ccc(O)cc2)[nH]c2nccnc12`, the residual activity was 98% in [1]; 77% in [2]; 61% in [5]; 22% in test [6]; 96% in test [8].
As to `Oc1cccc(-c2nc(N3CCOCC3)c3oc4ncccc4c3n2)c1`, the residual activity was determined as 118% in test [1]; 100% in test [2]; 91% in test [5]; 94% in test [6]; 49% in [3]; 35% in [4]. In addition, the results for the residual activity in test [7] and in [8] were -12% and 7%, respectively.
For `N#C/C(=C1/Nc2ccccc2S1)c1ccnc(NCCc2cccnc2)n1`, the residual activity in test [3] turned out to be 89%; in [4] it was 62%.
As to `N#C/C(=C\c1ccc(O)c(O)c1)C(=O)NCc1ccccc1`, the residual activity in test [2] was found to be 100%; in [5] it was 87%; in [6], 104%.
As to `O=C(CCCc1ccc(-c2ccccc2F)cc1)Nc1ccc(O)cc1`, the residual activity in test [1] turned out to be 106%; in test [2], 101%; in test [3] it was 103%; in test [4] it was 98%; in test [7], 82%; in test [8], 105%.
In the case of `CN([C@@H](Cc1ccc(OS(=O)(=O)c2cccc3cnccc23)cc1)C(=O)N1CCN(c2ccccc2)CC1)S(=O)(=O)c1cccc2cnccc12`, the figures for the residual activity in test [5], in [6] and in test [7] were 100%, 71% and 81%, respectively.
Turning to `O=C(O)/C=C/c1cc(Br)c(Br)c(Br)c1Br`, the residual activity was 103% in test [2], 82% in [6], 104% in test [3] and 70% in test [4].
Regarding `COc1ccc(COc2ccc(Cc3cnc(N)nc3N)cc2OC)cc1`, the figures for the residual activity in test [3], in test [4] and in [7] were 116%, 119% and 120%, respectively.
With `Fc1ccc(-c2nc3n(c2-c2ccncc2)CCS3)cc1`, in [4], the residual activity stood at 87%.
Turning to `NC(=O)c1cccc(-c2cc(Nc3ccc(OC(F)(F)F)cc3)ncn2)c1`, the residual activity amounted to 87% in test [5], 98% in test [6], 94% in test [3] and 92% in test [4].
For `CC(C)c1nn(-c2c(Cl)cccc2Cl)c2nc(Cc3ccc(OCCO)cc3)[nH]c(=O)c12`, the residual activity in [2] turned out to be 96%; in [6], 87%; in [3], 97%; in test [4], 90%; in test [7] it was 85%; in test [8] it was 86%.
Regarding `CSc1nc(-c2ccc(F)cc2)c(-c2ccnc(NC(C)c3ccccc3)c2)[nH]1` (configuration not stated), the residual activity stood at 129% in test [5], 100% in test [6], 91% in test [7] and 84% in test [8].
